{"source": "PubChem BioAssay", "note": "Unmarked numbers belong to inactive results. Activity calls are given as the source filed them."}
{"experiment": "yeast growth modulation, basal conditions, primary screen, YJM789 clinical isolate, OD600, 24 h (AID 1089);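 note: growth of clinical yeast isolate S. cerevisiae YJM 789 seeded 1000 cells per well; test concentration not given here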", "conditions": "S. cerevisiae YJM789 growth, higher = more signal, called active from +8 up or from −8 down"}
{"smiles": "COC(=O)C(CC#Cc1ccc2c(c1)[C@]1(C(=O)N2)[C@H](C(=O)N2CCN(c3ncccn3)CC2)[C@H]2C(=O)O[C@H](c3ccccc3)[C@H](c3ccccc3)N2[C@@H]1c1ccc(OCCO)cc1)C(=O)OC", "z-score": 3.19}
{"smiles": "COCCOC(=O)N1C(=O)[C@@]2(c3cc(C#CC4=CCCCC4)ccc31)[C@H](c1ccccc1OCCO)N1[C@H](c3ccccc3)[C@H](c3ccccc3)OC(=O)[C@H]1[C@@H]2C(=O)N1CCCCCCC1", "z-score": 1.31}
{"smiles": "CCOC(=O)C[C@H]1[C@H](OC(=O)c2ccc(C(=O)c3ccccc3)cc2)[C@@H](NC(=O)Cc2ccc(OC)cc2)c2cc(OCCCO)ccc2N1C(=O)c1ccccc1", "z-score": -0.12}
{"smiles": "C=CC[C@@]1(C(=O)N2CCOCC2)N=C(c2ccc(OCCCO)cc2)O[C@@H]1c1ccccc1CN=[N+]=[N-]", "z-score": 0.0366}
{"smiles": "NC(=O)NCC#Cc1ccc2c(c1)[C@]1(C(=O)N2)[C@H](C(=O)NC[C@H](O)c2ccccc2)[C@H]2C(=O)O[C@H](c3ccccc3)[C@H](c3ccccc3)N2[C@@H]1c1ccc(OCCO)cc1", "z-score": 2.75}
{"smiles": "C=C(COC)/C(=C/C[C@H](OC(=O)c1ccncc1)c1ccccc1OCCO)c1cnc2ccccc2c1", "z-score": -1.77}
{"smiles": "[N-]=[N+]=Nc1ccccc1C[C@]1(C(N)=O)N=C(c2ccc(OCCCO)cc2)O[C@H]1c1ccccc1N=[N+]=[N-]", "z-score": -0.376}
{"smiles": "CN1C(=O)C2C=CC(C(O)c3ccccn3)N(N(c3ccccc3)c3ccccc3)C2C1=O", "note": "(configuration not stated)", "z-score": 1.13}
{"smiles": "NCCCCCCNC(=O)[C@@H]1C[C@@H]2C(=O)N[C@@H](CCCCN)C(=O)N2[C@@H]1c1cccc(OCCO)c1", "z-score": 0.825}
{"smiles": "O=C1N(Cc2ccccc2)c2ccccc2[C@@H]2OC(c3ccc(OCCCO)cc3)=N[C@]12Cc1ccccc1", "z-score": -0.548}
{"smiles": "CCCCCCCCCCC(O)C1C=CC2C(=O)N(C)C(=O)C2N1NC(=O)OC(C)(C)C", "note": "(configuration not stated)", "z-score": 0.258}
{"smiles": "OCCCC1=CC(c2ccc(CN3CCCC3)cc2)N(Cc2sc3ccccc3c2Cl)CC1", "note": "(configuration not stated)", "z-score": -0.72}
{"smiles": "[N-]=[N+]=Nc1ccccc1[C@@H]1OC(c2ccc(OCCCO)cc2)=N[C@]1(Cc1ccccc1)C(=O)NCC(O)CO", "note": "(some centres not stated)", "z-score": -0.281}
{"smiles": "C=CCC(OC(C)=O)[C@@H]1[C@@H](N(Cc2cc3ccccc3o2)C(=O)c2ccc(-c3ccccc3)cc2)c2cc(OCCCO)ccc2N1C(=O)c1ccc2ccccc2c1", "note": "(some centres not stated)", "z-score": 0.271}
{"smiles": "Cc1cc(C)c(C(O)C2C=CC3C(=O)N(c4ccccc4)C(=O)C3N2Nc2ccc(C(C)C)cc2)c(C)c1", "note": "(configuration not stated)", "z-score": 1.14}
{"smiles": "COc1cc(OC)c(C(O)C2C=CC3C(=O)N(c4ccccc4)C(=O)C3N2Nc2ccccc2)cc1Br", "note": "(configuration not stated)", "z-score": -0.465}
{"smiles": "CO[C@H]1O[C@H](CO)[C@@H](OC(=O)Nc2ccccc2-c2ccccc2)[C@H](OC(=O)Nc2ccc3c(c2)OCO3)[C@H]1OC(=O)Nc1ccc2c(c1)OCO2", "z-score": 1.86}
{"smiles": "CC1CC/C=C\\[C@H]2OC34C=CCN(c5ccc(Cl)cc5)C(=O)[C@H]3N(CCCCCO)C(=O)[C@]4(C)C2C(=O)O1", "note": "(some centres not stated)", "z-score": 0.184}
{"smiles": "CC(C)N1C(=O)c2ccccc2[C@@H](C(=O)NC2CC2)[C@@H]1c1ccc(CO)cc1", "z-score": -0.904}
{"smiles": "COCCCNC(=O)[C@@]1(Cc2ccccc2CN=[N+]=[N-])N=C(c2ccc(OCCCO)cc2)O[C@H]1c1ccccc1", "z-score": 1.06}
{"smiles": "COc1ccc([Si](C)(C)[C@@H]2[C@@H](CCO)O[C@]3(C(=O)N(Cc4ccc(N5CCCCC5=O)cc4)c4ccccc43)[C@H]2C)cc1", "z-score": -0.102}
{"smiles": "C=C(/C(=C/C[C@@H](OC(C)=O)c1cccc(OCCO)c1)c1cc(C(=O)OC)ccc1OC)C(C)C", "z-score": -0.373}
{"smiles": "C=C(COC)C(=O)CC[C@@H](OC(=O)c1cccnc1)c1ccc(OCCO)cc1", "z-score": "-10.9 (active)"}
{"smiles": "CN(C)c1ccc(C(O)C2C=CC3C(=O)N(c4ccccc4)C(=O)C3N2Nc2ccc([N+](=O)[O-])cc2)cc1", "note": "(configuration not stated)", "z-score": 0.0475}
{"smiles": "C=C[C@@H](COC(C)=O)N(C(=O)OC(C)(C)C)S(=O)(=O)c1ccc(Br)cc1", "z-score": -0.152}
{"smiles": "CCCC[C@@H](O)C1=C(COc2ccccc2)C[C@H]2C(=O)N(C)C(=O)[C@H]2[C@H]1CO", "z-score": -2.42}
{"smiles": "COC(=O)c1ccc([C@H](NC(=O)c2ccco2)[C@]2(C)C[C@H]2C2CCCCC2)cc1", "z-score": 0.0339}
